Results taken from PubChem BioAssay (NCI).
The panel holds about 83,000 compounds, 20% with a hit somewhere; the sample as a whole holds those more often.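 Growth was measured after 48 h exposure to one concentration of compound in 96-well plates. Values under 10 count as active.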 Active and inactive are the calls of the source.

Test system: RXF 393 renal
Test: NCI-60 one-dose screen, 48 h (100 = growth as untreated, 0 = no growth, -100 = all killed)
Settings: 10 µM unless noted

SMILES	growth
O=C(Nc1ccccc1)Nc1ncnc2c1ncn2-c1ccc(Cl)cc1	91.7% (inactive)
CC(C)c1ccc(C(=O)Nc2nc3ccc(O)c(CN(C)C)c3s2)cc1	97.4% (inactive)
Cc1ccc(Nn2c(SCC(=O)Nc3nc(-c4ccccc4)cs3)nc(C)c2C)cc1	61.5% (inactive)
N#CC(C#N)N=Nc1ccc(Br)cc1	87.4% (inactive)
CCN1C(=S)N(c2ccccc2)C2C1NN=c1s/c(=C3\C(=O)N(C(C)C)c4ccccc43)c(=O)n12 (stereo not drawn)	107% (inactive)
CSc1nc2ccccc2cc1/C=[N+](\[O-])c1ccccc1	83.8% (inactive)
CN1CCN(c2cc(Nc3cc(C4CC4)[nH]n3)nc(Nc3ccc(CC(=O)NCc4cccc(F)c4)cc3)n2)CC1	-56.5% (active)
C=CCN=c1sc2c(n1NC(=O)c1cc3ccc1CCc1ccc(cc1)CC3)C(=O)c1ccccc1C2=O	-26.3% (active)
Cn1cc(-c2csc(-c3cn(C(=O)OC(C)(C)C)c4ccc(Br)cc34)n2)c2ccnc(Cl)c21	78.3% (inactive)
CSc1oc(C)nc1[P+](c1ccccc1)(c1ccccc1)c1ccccc1	75.9% (inactive)
C=C1C(=O)O[C@H]2[C@H]1CC/C(Cn1cc(-c3ccccc3)nn1)=C\CC[C@@]1(C)O[C@@H]21	-74.1% (active)
O=S(=O)(c1ccccc1)n1cc2c(c1)-c1nc(Nc3ncccn3)sc1CC2	34.6% (inactive)
Cc1[nH]c(C(=O)Nc2ccccc2OC2CCNCC2)c(Cl)c1Cl	-85.4% (active)
COc1ccc(-c2cc(-c3ccc(Cl)cc3)c(C#N)c(=O)n2Cc2ccc(C(=O)Nc3ccccc3N)cc2)cc1	54.5% (inactive)
O=C(CN1CCCCC1)Nc1nc(-c2cc3ccccc3oc2=O)cs1	100% (inactive)
Oc1ccc(Cl)cc1/C=N\NC(=S)N/N=C/c1cc(Cl)ccc1O	42.6% (inactive)
COC12C=C/C(=C(/C(=O)OCc3ccncn3)C(=O)CCCCCCCCC3(OC)C=C/C(=C(/C(=O)OCc4ccncn4)C(=O)CCCCCCCC1)O3)O2	-77.3% (active)
COc1ccc2c(c1)N(CCO)C1=C(C(=O)OC1)C2c1cccc(F)c1 (stereo not drawn)	31.3% (inactive)
CC(=O)Oc1ccc(/C(=C(\C)c2ccc(Cl)cc2)c2ccc(OCCN3CCCCC3)cc2)cc1	29.3% (inactive)
O=C(N(c1ccccc1)c1ccccc1)n1cc(I)c2nc(Cl)nc(Cl)c21	40.1% (inactive)

SMILES	growth
N#Cc1nc(-c2ccccc2)oc1S(=O)(=O)N1CCN(c2ccccc2)CC1	114% (inactive)
Cc1ccc(NC(=O)c2sc3nc(C)c(Br)c(C)c3c2N)cc1	43.3% (inactive)
O=C(CN1C(=O)S/C(=C\C(Cl)=C\c2ccccc2)C1=O)NCCc1ccc(O)cc1	-22.7% (active)
O=C(/C=C/c1cn(-c2ccccc2)nc1-c1ccc(Cl)cc1)c1ccc(F)cc1	100% (inactive)
CCOC(=O)c1c(NC(=O)c2cccc(C(F)(F)F)c2)sc2c(CN(C)C)c(O)ccc12	38.4% (inactive)
N#Cc1c(-c2ccccc2)cc(-c2ccc(Nc3nc(Nc4ccc(Cl)cc4)nc(Nc4ccc(Cl)cc4)n3)cc2)nc1N	-44.5% (active)
O=C(/C=C/c1cccs1)Nc1ncc(Cc2ccccc2F)s1	-32.4% (active)
O=S(=O)(Nc1cc(Cl)ccc1Cl)c1ccc(-c2cnc(C3CC3)o2)cc1	44.8% (inactive)
CCOC(=O)c1ccc2c(c1)nc(-c1ccccc1)n2C1CCCCC1	112% (inactive)
CC(=O)N1N=C(c2ccc(C(F)(F)F)c(F)c2)CC1c1[nH]c(C)c(C(=O)NCC(F)(F)F)c1C (stereo not drawn)	31% (inactive)
O=C(CN1C(=O)S/C(=C\c2ccccc2)C1=O)Nc1ncc(Cc2ccccc2Cl)s1	125% (inactive)
COc1cc(OCc2cccc(Br)c2C)cc(OC)c1C=O	75.1% (inactive)
COc1cc(NS(=O)(=O)c2ccc(-c3cnc(C4CC4)o3)cc2)ccc1F	12.4% (inactive)
COC1=CC(c2ccc[nH]2)=N/C1=C\c1[nH]c(C)c(CC(=O)OCc2ccccc2)c1CCC(=O)OCc1ccccc1	-42.6% (active)
Clc1cccc(Nc2ncnc3ccc(-c4cnc5[nH]ccc5c4)cc23)c1	73.7% (inactive)
COc1cc2ncnc(Nc3ccc(F)c(Cl)c3)c2cc1OCC(=O)N1CCN(c2ccccc2)CC1	81.2% (inactive)
O=C1Nc2ccccc2/C1=C/c1nc2ccccc2c(=O)[nH]1	96% (inactive)
CNc1nnc2n(-c3ccccc3)c(=O)c3cnn(-c4ccccc4)c3n12	98.2% (inactive)
C=C1C(=O)O[C@H]2[C@H]1CC/C(COC(=O)c1cc3ccccc3s1)=C\CC[C@@]1(C)O[C@@H]21	-88.8% (active)

Test system: SF-268 CNS
Test: as above
Settings: 10 µM unless noted

SMILES	growth
O=C(Nc1ccccc1)Nc1ncnc2c1ncn2-c1ccc(Cl)cc1	97.1% (inactive)
CC(C)c1ccc(C(=O)Nc2nc3ccc(O)c(CN(C)C)c3s2)cc1	87.2% (inactive)
Cc1ccc(Nn2c(SCC(=O)Nc3nc(-c4ccccc4)cs3)nc(C)c2C)cc1	81.7% (inactive)
N#CC(C#N)N=Nc1ccc(Br)cc1	90.2% (inactive)
CCN1C(=S)N(c2ccccc2)C2C1NN=c1s/c(=C3\C(=O)N(C(C)C)c4ccccc43)c(=O)n12 (stereo not drawn)	95.8% (inactive)
CSc1nc2ccccc2cc1/C=[N+](\[O-])c1ccccc1	56.6% (inactive)
CN1CCN(c2cc(Nc3cc(C4CC4)[nH]n3)nc(Nc3ccc(CC(=O)NCc4cccc(F)c4)cc3)n2)CC1	30.2% (inactive)
C=CCN=c1sc2c(n1NC(=O)c1cc3ccc1CCc1ccc(cc1)CC3)C(=O)c1ccccc1C2=O	8.79% (active)
Cn1cc(-c2csc(-c3cn(C(=O)OC(C)(C)C)c4ccc(Br)cc34)n2)c2ccnc(Cl)c21	82.4% (inactive)
CSc1oc(C)nc1[P+](c1ccccc1)(c1ccccc1)c1ccccc1	54.8% (inactive)
C=C1C(=O)O[C@H]2[C@H]1CC/C(Cn1cc(-c3ccccc3)nn1)=C\CC[C@@]1(C)O[C@@H]21	61.2% (inactive)
O=S(=O)(c1ccccc1)n1cc2c(c1)-c1nc(Nc3ncccn3)sc1CC2	66.3% (inactive)
Cc1[nH]c(C(=O)Nc2ccccc2OC2CCNCC2)c(Cl)c1Cl	39.4% (inactive)
COc1ccc(-c2cc(-c3ccc(Cl)cc3)c(C#N)c(=O)n2Cc2ccc(C(=O)Nc3ccccc3N)cc2)cc1	73.4% (inactive)
O=C(CN1CCCCC1)Nc1nc(-c2cc3ccccc3oc2=O)cs1	94.1% (inactive)
Oc1ccc(Cl)cc1/C=N\NC(=S)N/N=C/c1cc(Cl)ccc1O	40.6% (inactive)
COC12C=C/C(=C(/C(=O)OCc3ccncn3)C(=O)CCCCCCCCC3(OC)C=C/C(=C(/C(=O)OCc4ccncn4)C(=O)CCCCCCCC1)O3)O2	-3.7% (active)
COc1ccc2c(c1)N(CCO)C1=C(C(=O)OC1)C2c1cccc(F)c1 (stereo not drawn)	35.5% (inactive)
CC(=O)Oc1ccc(/C(=C(\C)c2ccc(Cl)cc2)c2ccc(OCCN3CCCCC3)cc2)cc1	58.6% (inactive)
O=C(N(c1ccccc1)c1ccccc1)n1cc(I)c2nc(Cl)nc(Cl)c21	34.3% (inactive)

SMILES	growth
N#Cc1nc(-c2ccccc2)oc1S(=O)(=O)N1CCN(c2ccccc2)CC1	107% (inactive)
Cc1ccc(NC(=O)c2sc3nc(C)c(Br)c(C)c3c2N)cc1	49% (inactive)
O=C(CN1C(=O)S/C(=C\C(Cl)=C\c2ccccc2)C1=O)NCCc1ccc(O)cc1	60.7% (inactive)
O=C(/C=C/c1cn(-c2ccccc2)nc1-c1ccc(Cl)cc1)c1ccc(F)cc1	83.4% (inactive)
CCOC(=O)c1c(NC(=O)c2cccc(C(F)(F)F)c2)sc2c(CN(C)C)c(O)ccc12	84.7% (inactive)
N#Cc1c(-c2ccccc2)cc(-c2ccc(Nc3nc(Nc4ccc(Cl)cc4)nc(Nc4ccc(Cl)cc4)n3)cc2)nc1N	51.9% (inactive)
O=C(/C=C/c1cccs1)Nc1ncc(Cc2ccccc2F)s1	55.9% (inactive)
O=S(=O)(Nc1cc(Cl)ccc1Cl)c1ccc(-c2cnc(C3CC3)o2)cc1	49.7% (inactive)
CCOC(=O)c1ccc2c(c1)nc(-c1ccccc1)n2C1CCCCC1	108% (inactive)
CC(=O)N1N=C(c2ccc(C(F)(F)F)c(F)c2)CC1c1[nH]c(C)c(C(=O)NCC(F)(F)F)c1C (stereo not drawn)	60.7% (inactive)
O=C(CN1C(=O)S/C(=C\c2ccccc2)C1=O)Nc1ncc(Cc2ccccc2Cl)s1	87.9% (inactive)
COc1cc(OCc2cccc(Br)c2C)cc(OC)c1C=O	91.9% (inactive)
COc1cc(NS(=O)(=O)c2ccc(-c3cnc(C4CC4)o3)cc2)ccc1F	55.7% (inactive)
COC1=CC(c2ccc[nH]2)=N/C1=C\c1[nH]c(C)c(CC(=O)OCc2ccccc2)c1CCC(=O)OCc1ccccc1	-2.4% (active)
Clc1cccc(Nc2ncnc3ccc(-c4cnc5[nH]ccc5c4)cc23)c1	66.2% (inactive)
COc1cc2ncnc(Nc3ccc(F)c(Cl)c3)c2cc1OCC(=O)N1CCN(c2ccccc2)CC1	82.6% (inactive)
O=C1Nc2ccccc2/C1=C/c1nc2ccccc2c(=O)[nH]1	94.6% (inactive)
CNc1nnc2n(-c3ccccc3)c(=O)c3cnn(-c4ccccc4)c3n12	96.1% (inactive)
C=C1C(=O)O[C@H]2[C@H]1CC/C(COC(=O)c1cc3ccccc3s1)=C\CC[C@@]1(C)O[C@@H]21	-60.6% (active)
